Test results from ChEMBL document CHEMBL4888484, “Replenishing the malaria drug discovery pipeline: Screening and hit evaluation of the MMV Hit Generation Library 1 (HGL1) against asexual blood stage Plasmodium falciparum ,using a nano luciferase reporter read-out” (2022).
The whole screen tested about 150,000 compounds, of which about 540 (0.36%) showed an effect of 50% or more. Only a selection was taken, and strong results are over-represented in it overall.

What follows are compounds tested on Plasmodium falciparum (assay: Primary screen in NF54 nanoGlo assay, in single point, at 2uM, 72h; a lower Z score goes with more inhibition). Details: timepoint 72 hour.
Type: functional, Erythrocyte
`CCc1noc(Cc2c(C)nn(-c3ccccc3)c2C)n1` was tested, and the “% Inhibition” value was -5% and the Z score was 0.89.
In the case of `O=C(CCc1ccc(Cl)c(F)c1)N1CC(N2CCc3ccccc3C2)C1`, the “% Inhibition” value is reported as -9% and the Z score is reported as 1.44.
In the case of `Cc1ccc(CN(C(=O)c2ccccc2C)c2cccc(CC(=O)NCCN3CCCC3)c2)cc1`, the “% Inhibition” value is reported as -9% and the Z score is reported as 1.17.
`N[C@H](C(=O)Nc1cncc(Br)c1O)C1CCOCC1` was tested, and the “% Inhibition” value was 10% and the Z score was -1.45.
With `COc1cc(Cl)c(C)cc1NC(=O)c1nc2cc(C)c(C)cc2n(C)c1=O` the “% Inhibition” value was 37% and the Z score was 0.48.
For `Cc1c(-c2nn(-c3nc(C4CC4)cc(C(F)(F)F)n3)c(-c3cnn(C)c3C)c2Cl)cnn1C`, the “% Inhibition” value was 76% and the Z score was -8.32.
In the case of `Cn1c(CN2CCN(c3ccnc4ccccc34)CC2)cc(=O)n(C)c1=O`, the “% Inhibition” value is reported as 17% and the Z score is reported as -2.24.
In the case of `COc1ccc(NC(=O)c2ccc3nn(CC(=O)Nc4ccc(F)cc4)c(=O)n3c2)cc1`, the “% Inhibition” value is reported as -26% and the Z score is reported as 2.29.
`CCN(CC)C[C@H](O)COc1ccc(Cl)cc1Cl` was tested, and the “% Inhibition” value was 9% and the Z score was -1.14.
`CN(Cc1cccnc1)C(=O)c1csc(NC(=O)c2ccc(Cl)cc2Cl)n1` was tested, and the “% Inhibition” value was -12% and the Z score was 1.69.
`Cc1c(CN(C)C(=O)c2ccc(-c3ccc4c(c3)OCC4)cc2)cnn1C` was tested, and the “% Inhibition” value was -20% and the Z score was 2.12.
For `Cc1nn(-c2nc3ccccc3[nH]2)c(O)c1CCC(C)C`, the “% Inhibition” value was 95% and the Z score was -12.21.
For `CN(Cc1ccsc1)C(=O)c1cccs1`, the “% Inhibition” value was -2% and the Z score was 0.22.
With `CCc1nc(O)c(C(=O)N2CCOc3cc(F)c(F)cc32)cc1C` the “% Inhibition” value was -5% and the Z score was 0.67.
With `COC[C@H]1CN(C)CC12CCN(C(=O)Cc1ccc(Cl)cc1)CC2` the “% Inhibition” value was 9% and the Z score was -1.07.
For `O=C(CCc1conc1-c1cccc(F)c1)NC1CC1`, the “% Inhibition” value was -8% and the Z score was 1.59.
`C[C@H](CCO)NCc1sccc1Cl` was tested, and the “% Inhibition” value was 5% and the Z score was -0.62.
In the case of `Cn1nc(NC(=O)c2ccccc2)c2c1CCN(C(=O)C1CCC1)C2`, the “% Inhibition” value is reported as -10% and the Z score is reported as 0.86.
`CC1CN(C(=O)Cc2csc(-c3cccnc3)n2)CC(C)O1` (centres undefined) was tested, and the “% Inhibition” value was -15% and the Z score was 2.
In the case of `COc1cc(-c2n[nH]cc2CN(C[C@H]2CCC(=O)N2)C(C)C)cc(OC)c1OC`, the “% Inhibition” value is reported as -18% and the Z score is reported as 1.93.
In the case of `COc1ccc2c(c1)C1(CC1)CN(C(=O)Nc1ccnnc1C)C2`, the “% Inhibition” value is reported as -11% and the Z score is reported as 2.25.
In the case of `CCOc1cc(CNCCCn2ccnc2)ccc1OCc1ccccc1`, the “% Inhibition” value is reported as 46% and the Z score is reported as -2.57.
For `COc1cccc(C(=O)Nc2c3c(nc4ccccc24)CCCC3)c1`, the “% Inhibition” value was 1% and the Z score was -0.12.
For `NC(=O)CC(=O)Nc1ncc(-c2ccccc2F)s1`, the “% Inhibition” value was 4% and the Z score was -0.56.
With `Cc1ccccc1N1CCN(C(=O)CC[C@@H]2CN(Cc3ccccn3)CC[C@@H]2N2CCOCC2)CC1` the “% Inhibition” value was 2% and the Z score was -0.27.
In the case of `CN(C(=O)Cn1c(=O)n(C)c(=O)c2ccccc21)C1CCCCC1`, the “% Inhibition” value is reported as -1% and the Z score is reported as 0.19.
`O=C(Nc1[nH]c(=O)ncc1F)c1cccc2ccccc12` was tested, and the “% Inhibition” value was 85% and the Z score was -7.83.
With `COc1ccccc1Oc1cn[nH]c1-c1ccc(OCc2ccccc2C)cc1O` the “% Inhibition” value was -7% and the Z score was 0.65.
With `CC(=O)Nc1ccc2nc(N3CCC(C(=O)NC4CC4)CC3)cc(C)c2c1` the “% Inhibition” value was 8% and the Z score was -1.23.
`COc1ccc(C2=CN(CC(=O)c3ccc(Cl)cc3)C3=CCCCCN23)cc1` was tested, and the “% Inhibition” value was 37% and the Z score was -3.83.
With `COc1ccc2c(c1)[n+](CC(=O)c1ccc(-c3ccc(Br)cc3)cc1)c(CO)n2C` the “% Inhibition” value was 70% and the Z score was -5.57.
For `Cc1nn(C)c(Cl)c1-c1nc2c([nH]1)c(C)nn2C1CCCCC1`, the “% Inhibition” value was 1% and the Z score was -0.09.
`CCN(CC)C(=O)c1cnc2snc(C)c2c1N1CCC(C(=O)Nc2c(C)cc(C)cc2C)CC1` was tested, and the “% Inhibition” value was 54% and the Z score was -10.3.
`COCc1ncc(C)n1CC1CN(C(=O)CCc2ccccc2)C1` was tested, and the “% Inhibition” value was -10% and the Z score was 1.37.
With `OC[C@H]1CCN(c2ccnc3cc(Cl)ccc23)C[C@@H]1O` the “% Inhibition” value was -1% and the Z score was 0.17.
For `CCC1=Nc2ccccc2N=C(NC(=O)c2ccc(F)cc2)[C@H]1c1ccc(OC)c(OC)c1`, the “% Inhibition” value was -11% and the Z score was 1.75.
With `C[n+]1ccc(-c2ncc(-c3ccccc3)o2)c2ccccc21` the “% Inhibition” value was 75% and the Z score was -5.73.
In the case of `COc1cccc(NC(=O)c2cc(C(=O)Nc3cccc(OC)c3)cc(N3C(=O)c4ccccc4C3=O)c2)c1`, the “% Inhibition” value is reported as 18% and the Z score is reported as -2.84.
`CCc1c(C(=O)N2CCC(c3ccnn3CCO)CC2)cnn1-c1cccc(Cl)c1` was tested, and the “% Inhibition” value was -3% and the Z score was 0.24.
For `CC1=C[C@@H](c2ccc(Cl)cc2)n2nc(NC(=O)c3ccccc3)nc2N1`, the “% Inhibition” value was -6% and the Z score was 1.14.
In the case of `COc1c2c(cc3c1[C@H](C(=O)NC(c1ccccc1)c1ccccc1)[N+](C)(C)CC3)OCO2`, the “% Inhibition” value is reported as 2% and the Z score is reported as -0.21.
With `O=C(NCC1(c2ccccc2)CCCCCC1)N1CCO[C@@H](CO)C1` the “% Inhibition” value was -5% and the Z score was 0.59.
